Screens: PubChem, National Center for Advancing Translational Sciences (NCATS)
TDP1 cell CPT = growth inhibition of DT40 Tdp1-/-;hTDP1 cells with camptothecin (screen for TDP1 inhibitors). chicken DT40 Tdp1-/-;hTDP1 cells + 20 nM CPT, ATP luminescence, 48 h. Potency, µM (doses to about 46.2 µM), usual class: inhibitors. 12% of 420,000 active. AID 686979; further: nearly all actives have a fitted effect of over 55% in size
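Chicken DT40 Tdp1-/- cells complemented with human TDP1, 400 cells/well, exposed to compounds plus 20 nM camptothecin for at least 48 h at 37 C; viability read as ATP content by CellTiter-Glo luminescence.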
TDP1 cell noCPT = qHTS for Inhibitors of human tyrosyl-DNA phosphodiesterase 1 (TDP1): qHTS in cells in absence of CPT | DT40 Tdp1-/- hTDP1 cells, no CPT, ATP luminescence, 48 h | Potency, µM (top dose mostly 46.2 µM), usual class: inhibitors | 15% of 420,000 active | AID 686978, 2013; further: nearly all actives have a fitted effect of over 55% in size
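Stably hTDP1-transfected Tdp1-null chicken DT40 cells were treated with library compounds minus camptothecin and grown for at least 48 hr at 37 °C, after which cellular ATP was quantified by luminescence.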
HT1080 IDH1KD tx = kills HT-1080 cells with IDH1 knockdown | HT-1080 IDH1 knockdown viability, ATP luminescence, 48 h | Potency, µM (series often up to 46.1 µM), usual class: cytotoxic | 2% of 360,000 active | AID 686971
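Using the IDH1-knockdown HT-1080 line run in the same batch and compound series as the NT line, viability after 48 h at 37 °C was determined by CellTiter-Glo luminescence and expressed as % activity.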
HT1080-NT tox = kills 2HG-producing HT-1080-NT fibrosarcoma cells | HT-1080-NT fibrosarcoma viability, CellTiter-Glo ATP luminescence, 48 h | Potency, µM (series often up to 46.1 µM), usual class: cytotoxic | 1.6% of 360,000 active | AID 686970;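 further: NT is the 2HG producing partner of a matched IDH1 knockdown line; nearly all actives have a fitted effect of over 55% in size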
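Luminescent CellTiter-Glo readout after 48 hours of compound exposure at 37 degrees C defined viability of HT-1080-NT cells. Activity was normalized to DMSO wells and cell-free media wells; concentration-response curves were fitted and assigned curve classes.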
IL-1B inflam inh = blocks inflammasome-driven IL-1 beta release; THP-1 LPS/ATP IL-1B secretion, AlphaLISA, 16 h; hits give low values; activity change, % at 57.5 µM; 4.7% of 360,000 active; AID 743279; in the data active means activity change below about -50%; inconclusive means mostly about -30% to -49%
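THP-1 cells pretreated 1 hr with compounds (up to 57.5 uM final), then stimulated with LPS (250 ng/mL final) plus ATP (1.25 mM final); secreted IL-1B measured by AlphaLISA after 16 hr, decreased signal indicating inhibition.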
Hits are given with their value; . = inactive; ? = inconclusive; / = no result shown; [ ] = dose if it differs, or a comment. Hits are enriched below; roughly 19% of the tested compounds scored in any of these assays. Unless noted, the call rests on the fitted dose curve; in most records, active means well fitted curve in the direction sought with a large enough effect; inconclusive means small, poorly fitted or top-dose-only effect, or another doubt; inactive means no such curve, though single readings can be large; an effect the other way counts as inactive or inconclusive.

SMILES	TDP1 cell CPT	TDP1 cell noCPT	HT1080 IDH1KD tx	HT1080-NT tox	IL-1B inflam inh
O=C1CC(NS(=O)(=O)c2cccs2)CN1c1ccccc1 (stereo unspecified)	.	.	.	.	.
Cc1cc2c(n1-c1ccc(C(=O)NCCc3ccc(Cl)cc3)cc1)CCCC2	?	26µM	/	/	/
CCCCn1nc2cc(C(=O)NCC34CC5CC(CC(C5)C3)C4)ccc2c1OC	18.4µM	?	.	.	.
NCCc1ccc(O)c(O)c1	5.2µM	4.6µM	.	.	.
CC(=O)[C@H]1CCC2C3CC=C4C[C@@H](O)CC[C@]4(C)C3CC[C@@]21C (stereo partly specified)	18µM	?	.	.	.
O=C(CCC(=O)c1ccc(F)cc1)Nc1ccc(Cl)cc1	.	.	/	/	/
COc1ccc(OC)c2[nH]c(=O)c(CCNC(=O)CC(C)C)cc12	.	?	.	.	.
OC(COCC(F)(F)C(F)(F)C(F)(F)C(F)F)Cn1c2ccccc2c2ccccc21 (stereo unspecified)	13µM	8.2µM	.	?	-103
Cc1ccc(C)c(CN2C(=O)c3ccccc3Sc3ccc(C(=O)NCCCOC(C)C)cc32)c1	?	21µM	/	/	/
CC(C)(C)OC(=O)N1CCC(c2c(C(=O)N3CCCCC3)cnn2-c2ccccc2Cl)CC1	18µM	?	/	/	/
Cc1ccc(N(C(=O)CNC(=O)c2ccco2)C(C(=O)NCC2CCCO2)c2ccccc2)c(C)c1 (stereo unspecified)	.	.	.	.	.
CC(C)Cn1c(=O)c2ccccc2n2c(CCC(=O)Nc3cccc(Cl)c3)nnc12	?	16µM	/	/	/
O=S(=O)(c1ccc(F)cc1)N1CCN(Cc2ccccn2)CC1	.	.	.	.	.
CCOC(=O)C1(C)CCCN(C(=O)c2cc(C)oc2C)C1 (stereo unspecified)	?	?	.	.	.
O=C(NCC1(N2CCOCC2)CCCC1)c1cnn(-c2nccc(-c3cccs3)n2)c1C1CC1	.[9.04 µM]	.	/	/	/
CC1=C(C(=O)N(C(C)C)C(C)C)CC(CC(=O)NCCN2CCOCC2)C(=O)N1Cc1ccc(C(C)(C)C)cc1 (stereo unspecified)	?	18µM	.	.	?
O=C(O)Cn1c2ccccc2c2nc3ccccc3nc21	.	.	.	.	.
Cc1ccc(N2C(=O)C3C4C=CC(CNC(=S)Nc5ccc(F)cc5)(O4)C3C2=O)cc1 (stereo unspecified)	?	18.4µM	.	.	.
COc1ccccc1-c1cc(=O)c2c(O)ccc([N+](=O)[O-])c2o1	3.66µM	5.17µM	.	.	.
COc1ccc(-c2csc(Nc3ccc(C)cn3)n2)cc1	.	.	?	?	-67
O=C(Cn1ncc2c3ccccc3n(Cc3ccccc3)c2c1=O)NCCN1CCOCC1	.	.	.	.	.
Cc1cccc(-c2ccc(NC(=O)C3CCN(CC4CC4)CC3)cc2)c1	?	18.4µM	?	20.6µM	?
O=C(O)c1ncn(Cc2ccc(Br)cc2)c1C(=O)O	.	.	.	.	.
CCOc1ccc(OCC)c(NC(=O)CSc2nc3ccccc3c(=O)n2C)c1	16.4µM	20.6µM	.	.	.
O=C1C(=Cc2ccc(Cl)cc2)CCc2ccccc21	20.6µM	?	?	?	.
SMILES	TDP1 cell CPT	TDP1 cell noCPT	HT1080 IDH1KD tx	HT1080-NT tox	IL-1B inflam inh
COc1ccc(C)cc1N/C(N)=N/c1nc(C)cc(C)n1	21µM	16µM	.	.	-98
CCN1C[C@@H]2[C@@H]3C(=O)N(C)C(=O)[C@@H]3[C@](C)(C1=O)N2C(=O)c1ccc(Br)cc1	.	.	.	.	.
COCCCNc1nc2c(-c3ccc(Cl)cc3)nnn2c2ccccc12	.	.	.	.	.
O=C(CCC(=O)N1CCN(c2ccc(Cl)c(Cl)c2)CC1)c1ccccc1	21µM	18µM	.	?	.
COCCOC(=O)C1=C(C)NC(=O)N(C(C)=O)C1c1ccc(Cl)cc1 (stereo unspecified)	.	.	.	.	.
CC(CN1CCOCC1)OC(=O)c1ccc(Br)cc1 (stereo unspecified)	0.92µM	0.651µM	?	?	.
N#CC(C#N)=C1SC(=Nc2ccccc2)C(=Nc2ccccc2)N1c1ccccc1	5.2µM	8.2µM	?	?	.
COc1cc(=O)n2c(c1C(=O)NC(C)c1ccco1)CCN(CC=C(C)C)CC2 (stereo unspecified)	.	.	/	/	/
COc1cccc(Nc2ncc3nc(-c4ccccc4)c(=O)n(C[C@H]4CCCO4)c3n2)c1	.	?	/	/	/
CCOC(=O)c1c(NC(=O)CSc2nnc(-c3ccco3)o2)sc(C(C)=O)c1C	?	13µM	.	.	.
CCCCc1ccc(-c2csc(/C(C#N)=C/c3ccco3)n2)cc1	.	.	.	.	.
C#Cc1ccc([C@@H]2C=C(C(=O)NC3CC3)O[C@H](OCCCCO)C2)cc1	?	.	.	.	.
CC/C(=C\c1ccc(N(C)C)cc1)c1ccncc1	23µM	?	?	?	-64
O=S(=O)(Nc1ccccc1)c1ccc(Oc2ncc(C(F)(F)F)cc2Cl)cc1	15µM	?	?	?	.
COC(=O)c1c(NC(=O)CN2CCCc3ccccc32)sc(C)c1C	21µM	?	.	.	.
CCOC(=O)C1=CCC(c2ccccc2C)N(S(=O)(=O)c2ccc(C)cc2)C1 (stereo unspecified)	10.3µM	14.6µM	?	?	.
O=C(NCC1CCCO1)C1CCN(S(=O)(=O)c2cc(Cl)ccc2Cl)CC1 (stereo unspecified)	.	.	.	.	.
CC(Oc1ccc(Cl)cc1)C(=O)NNC(=S)NC(=O)c1ccco1 (stereo unspecified)	?	16µM	?	?	.
Nc1c(C(=O)N2CCOCC2)sc2nc(N3CCOCC3)c3c(c12)CCCC3	?	?	.	.	.
Cn1c(CCC(=O)Nc2ccc(F)cc2)nc2cc(S(=O)(=O)N3CCOCC3)ccc21	.	?	.	.	.
COc1ccc(CNS(=O)(=O)CCNC(=O)c2ccc3c(c2)OCO3)cc1	.	.	.	.	.
CC(=O)Nc1ccc(OCC(O)CN2CCN(c3ccc(F)cc3)CC2)cc1 (stereo unspecified)	.	.	.	.	.
Cc1cc(C)c(OCC(=O)OCC(=O)NCc2cccs2)c(C)c1	.	.	.	.	.
O=C(O)C1CC=CCC1C(=O)NCc1ccc(Cl)c(Cl)c1 (stereo unspecified)	.	.	.	.	.
CC12c3ccccc3C(c3ccccc31)C1C(=O)N(c3ccncc3)C(=O)C12 (stereo unspecified)	16.4µM	16.4µM	.	.	.
